Measurements taken from the supplement of paper PMC6555819.

Legend:
Test in all cases: PBM binding z-score (relative to random genomic background probes); higher = stronger binding; sequences stand for … in GC…GCGATTGACAGCGTAGAATGAAGG
[1] = system: FXR:RXRa (NR concentration 270 nM, RXRa partner concentration 90 nM)
Procedure, shortened: (§1)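 Regression normalization was applied to scanned fluorescence from custom Agilent 4×180K protein-binding microarrays. Before scanning, arrays were incubated 1 h with ligand-free nuclear receptor dimers, and binding was detected with antibodies against each partner (one per run). Binding z-scores use the random background probes as reference.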

[2] = system: LXRa:RXRa (NR concentration 270 nM, RXRa partner concentration 90 nM)
Procedure, shortened: as §1

[3] = system: LXRa homodimer (NR concentration 270 nM)
Procedure, shortened: as §1

[4] = system: LXRb:RXRa (NR concentration 270 nM, RXRa partner concentration 90 nM)
Procedure, shortened: as §1

[5] = system: LXRb homodimer (NR concentration 270 nM)
Procedure, shortened: as §1

[6] = system: PPARa:RXRa (NR concentration 270 nM, RXRa partner concentration 90 nM)
Procedure, shortened: as §1

[7] = system: PPARg:RXRa (NR concentration 180 nM, RXRa partner concentration 90 nM)
Procedure, shortened: as §1

[8] = system: PPARg:RXRa 270nM:90nM, anti-RXR (NR concentration 270 nM, RXRa partner concentration 90 nM)
Procedure, shortened: as §1

[9] = system: PPARg:RXRa 30nM:10nM, anti-RXR (NR concentration 30 nM, RXRa partner concentration 10 nM)
Procedure, shortened: as §1

[10] = system: PPARg:RXRa 90nM:30nM, anti-RXR (NR concentration 90 nM, RXRa partner concentration 30 nM)
Procedure, shortened: as §1

[11] = system: PPARg:RXRa DBDmut IVT, anti-RXR (DBD mutation: RXRa K156A/R161A, NR concentration 270 nM, RXRa partner concentration 90 nM)
Procedure, shortened: as §1

[12] = system: PPARg:RXRa IVT, anti-PPARg (NR concentration 270 nM, RXRa partner concentration 90 nM)
Procedure, shortened: as §1

[13] = system: PPARg DBDmut:RXRa IVT, anti-PPARg (DBD mutation: PPARg1 K132A/R137A, NR concentration 270 nM, RXRa partner concentration 90 nM)
Procedure, shortened: as §1

[14] = system: PPARg DBDmut IVT, anti-PPARg (DBD mutation: PPARg1 K132A/R137A, NR concentration 270 nM)
Procedure, shortened: as §1

[15] = system: PPARg homodimer (NR concentration 180 nM)
Procedure, shortened: as §1

[16] = system: PXR:RXRa (NR concentration 270 nM, RXRa partner concentration 90 nM)
Procedure, shortened: as §1

[17] = system: PXR homodimer (NR concentration 270 nM)
Procedure, shortened: as §1

[18] = system: RARa:RXR (NR concentration 270 nM, RXRa partner concentration 90 nM)
Procedure, shortened: as §1

[19] = system: RARa homodimer (NR concentration 270 nM)
Procedure, shortened: as §1

[20] = system: RARb:RXRa (NR concentration 270 nM, RXRa partner concentration 90 nM)
Procedure, shortened: as §1

Sequence	PBM binding z-score [1]	PBM binding z-score [2]	PBM binding z-score [3]	PBM binding z-score [4]	PBM binding z-score [5]	PBM binding z-score [6]	PBM binding z-score [7]	PBM binding z-score [8]	PBM binding z-score [9]	PBM binding z-score [10]	PBM binding z-score [11]	PBM binding z-score [12]	PBM binding z-score [13]	PBM binding z-score [14]	PBM binding z-score [15]	PBM binding z-score [16]	PBM binding z-score [17]	PBM binding z-score [18]	PBM binding z-score [19]	PBM binding z-score [20]
TCTATTAGTTGAAGGGCAACCCACGAGTCCGTTT	0.7	1.04	0.728	1.18	0.631	1.08	0.343	2.04	3.83	2.89	2.65	0.706	0.623	0.929	1.43	1.02	1.09	0.823	1.21	1.65
CCTAGCAGGCCAATCTTGGTCACTCAAGGCTTGA	-0.234	-0.221	-0.7	-0.577	-0.715	-0.114	-0.277	-0.609	-0.894	-0.992	1.37	0.831	-0.756	-1.03	-0.618	-0.565	-0.712	-0.332	-1.07	0.275
GCTAGCAGGCCATTTGGGTCACACAATGACGGGC	0.201	0.0992	-0.68	0.327	-0.778	1.89	1.2	1.09	-0.147	0.392	2	2.63	-0.238	-0.979	0.139	0.906	0.00293	1.05	-0.205	1.61
ACCGAAAGGTCGACGAGGTGAGTATACACCGTTT	4.37	3.09	0.178	2.83	-0.0188	4.42	2.71	3.21	0.781	2.02	1.08	2.03	0.47	0.38	1.27	2.93	0.279	3.29	0.4	4.19
CAAACTAGGTCAAGGTGAAAGTCGGTTTGTGCCA	3.92	2.88	0.394	1.93	0.139	5.18	8.7	7.35	6.13	7.28	8.58	8.62	2.55	1.53	1.47	1.65	0.138	2.19	0.4	4.2
TCGAGTAGGGTAGTCGGGGCATTCAGCCAACATA	-0.261	-0.324	-0.232	0.0407	-0.844	0.109	-0.307	0.468	0.525	0.442	1.33	0.997	-1.17	-0.743	0.299	-0.12	-0.394	-0.233	-0.527	0.0213
CCTTACGGGTCACGAGGGTATAGCACGACGAGCG	6.44	4.54	-0.0656	3.48	-0.518	5.73	6.45	6.17	2.67	5.26	3.29	5.07	0.569	0.0491	2.12	4.23	-0.0662	4.88	0.889	4.44
GATTGTAGATCAAGGTTAAGAAAGACTAAGCTAA	-0.0604	0.349	-0.364	0.458	-0.63	1.72	1.47	2.51	0.605	2.28	1.55	1.67	-0.436	-0.166	-0.088	0.443	-0.271	0.732	-0.134	0.406
